About 4,000 (1.1%) of roughly 380,000 compounds were called active. About 3% were inconclusive and are not listed. Calls follow the shape of the dose curve; as a rule, active = well fitted activation curve with a large enough effect; inconclusive = small, poorly fitted or top-dose-only effect; inactive = no such curve, though single readings can be large or run the other way. What follows is part of a selection rich in actives, with near analogues and random picks from the rest. Entries that show only a call come without a potency.
Experiment: qHTS Assay to Identify Small Molecule Activators of BRCA1 Expression; also: nearly all actives have a fitted effect of over 80% in size
Settings: MCF7-BRCA1-FFLuc reporter, luminescence, 48 h; series mostly up to 46.1 µM
From the text: Functionally, BRCA1 has been implicated in a wide array of cellular activities, including DNA damage repair, cell-cycle checkpoint control, growth inhibition, apoptosis, transcriptional regulation, chromatin remodeling, protein ubiquitylation, and mammary stem cell self-renewal and differentiation. Reduction in BRCA1 levels is associated with an increase in tumor growth and resistance to anti-estrogenic agents, such as tamoxifen, while an increase in BRCA1 expression leads to cell growth arrest and apoptosis. […] The frequent loss of BRCA1 expression in invasive breast cancers in the absence of somatic mutation has been attributed to numerous mechanisms, including hypermethylation of the BRCA1 promoter, exaggerated ubiquitylation of BRCA1 protein, and improper intracellular localization. […] Basal-like breast cancers (BLBCs) are associated with an aggressive clinical course, resistance to chemotherapy, and typically lack expression of estrogen receptor (ER), progesterone receptor (PR), and epidermal growth factor receptor 2 (HER2). BLBCs account for 10-17% of all breast cancers, have few therapeutic options, and are considered the biggest unmet need in the treatment of breast cancer. Conversely, tumors which maintain expression of functional BRCA1 are almost uniformly luminal type cancers, and are accordingly associated with more indolent clinical courses, responsiveness to endocrine therapies, and improved survival.
As such, it is possible that an increase in BRCA1 expression would enable cellular differentiation and restore tumor suppressor function, resulting in delayed tumor growth and less aggressive, more treatable breast cancers. The long term goal of this proposal is to develop a novel prevention or therapeutic agent for breast cancer patients. To accomplish this goal, the overall objective of this proposal is to access the resources provided by the NIH Molecular Libraries Roadmap Initiative and the Molecular Libraries Probe Production Centers Network (MLPCN) to discover and develop new chemical activator probes that will increase BRCA1 expression and function.
NIH Molecular Libraries Probe Production Network [MLPCN]
NIH Chemical Genomics Center [NCGC]
PI Name: Lisa Harlan-Williams, University of Kansas Medical Center
5microl of MCF7-BRCA1-FFLuc cell suspension (400 cells/microl in phenol-red free MEM) are dispensed into Greiner white solid bottom 1536-well assay plates, yielding a final well density of 2000 cells/well. Plates are incubated for 2 hours at 37 degrees C in 5% humidified CO2 to allow cell attachment. Compounds are then transferred via Kalypsys pin tool equipped with 1536-pin array (10nl slotted pins, V&P Scientific, San Diego, CA). The plates are then incubated at 37 degrees C in 5% humidified CO2 for 48 hours. The NCGC in-house luciferase substrate reagent, Buglite, is then added (2.5microl) and plates incubated for 15 minutes, before being transferred to a ViewLux high-throughput CCD imager (PerkinElmer) wherein single end-point measurements of luminescence are acquired using a clear filter. The positive control compound, genistein, will be pinned into dedicated control columns on each plate, including a 16-point 1:3 titration in duplicate, as well as a 10microM maximum activation control, allowing for the normalization of screening activity. DMSO will be pinned into a separate column as a negative control.
All screening operations will be performed on a fully integrated robotic system (Kalypsys, San Diego, CA) containing one RX-130 and two RX-90 anthropomorphic robotic arms (Staubli, Duncan, SC). Library plates will be screened starting from the lowest and proceeding to the highest concentration. Vehicle-only plates, with DMSO being pin-transferred to columns 5-48, will be inserted uniformly at the beginning and the end of each library in order to monitor and record any shifts in the background, which can be affected by reagent dispensers or loss in enzyme activity over time. […]
For `ClC/C=C/C[n+]1ccccc1Cl`, the Potency was “inactive”.
In the case of `COc1ccc(CCNC(=O)C(=O)Nc2ccc3nc4n(c(=O)c3c2)CCCCC4)cc1OC`, the Potency was “inactive”.
For `Cc1ccnc(NC(=O)CCC(=O)N(CC(=O)NCc2ccccc2)Cc2ccco2)c1`, the Potency was “inactive”.
In the case of `Oc1ccc(-c2cccc(-c3ccc(O)cc3)c2)cc1`, the Potency was 10 µM (active).
In the case of `CCN(CC)S(=O)(=O)c1ccc2c(c1)c(=O)c(C(=O)N1CCN(c3cccc(Cl)c3)CC1)cn2C`, the Potency was “inactive”.
In the case of `COc1cc2[nH]c(O)c(C=O)c2cc1OC`, the Potency was “inactive”.
With `COc1ccc(COCC(O)CN2CCC(C(N)=O)CC2)cc1` (configuration not stated) the Potency was “inactive”.
In the case of `COc1ccc(CN2C(=O)C(C)S/C2=N/N=C/c2ccco2)cc1` (configuration not stated), the Potency was 11.2 µM (active).
For `CCS(=O)(=O)N1CCc2cc(C(=O)NCc3ccc(OC)cc3)ccc21`, the Potency was “inactive”.
In the case of `O=C(Nc1ccc(Cl)cn1)c1cnn2cccnc12`, the Potency was 6.31 µM (active).
With `COc1ccc(Cn2c(=O)[nH]c3cc(C(=O)N4CCN(C(=O)c5ccco5)CC4)ccc3c2=O)cc1` the Potency was “inactive”.
With `CCc1cccc(NC(=O)Cn2nc(CC)n3c(cc4cc(C)ccc43)c2=O)c1` the Potency was “inactive”.
In the case of `O=C(c1nnc(-c2ccc(Cl)cc2)o1)C1CCCC1`, the Potency was 11.2 µM (active).
For `CC(C)CC(=O)NC(=S)NNC(=O)c1cccc([N+](=O)[O-])c1`, the Potency was “inactive”.
In the case of `CC1CN(C(=O)c2cc(COc3c(F)cccc3F)on2)CCN1C` (configuration not stated), the Potency was “inactive”.
In the case of `CSc1cccc(NC(=O)CN2C(=O)CCc3cc(S(=O)(=O)N4CCCCC4)ccc32)c1`, the Potency was “inactive”.
For `COc1ccccc1OCCNC(=O)CCNC(=O)c1ccccc1Cl`, the Potency was “inactive”.
For `CCC(C(=O)Nc1cccc(Cl)c1C)n1nc(-c2ccc(C)cc2)ccc1=O` (configuration not stated), the Potency was “inactive”.
With `COc1cccc(C(=O)NCC(=O)OCc2cc(=O)n3ccsc3n2)c1` the Potency was “inactive”.
For `COc1cc(SC)ccc1C(=O)NCCOc1ccccc1Cl`, the Potency was 7.94 µM (active).
For `COC(=O)C1C(=O)c2c([nH]c(C(=O)OCCSC)c2C)CC1C` (configuration not stated), the Potency was 28.2 µM (active).
In the case of `Cc1ccccc1-n1c(C)cc(/C=N/NC(=O)c2ccc(CN3CCOCC3)cc2)c1C`, the Potency was “inactive”.
In the case of `COC(=O)c1ccccc1NC(=O)Cn1c(=O)cc(C)c2c(C)nn(-c3cccc(Cl)c3C)c21`, the Potency was “inactive”.
With `O=C(CC(=O)c1cccnc1)c1ccccc1` the Potency was “inactive”.
In the case of `O=C(CSc1nnc(-c2ccncc2)n1-c1ccccc1)Nc1ccc(Cl)c(Cl)c1`, the Potency was “inactive”.
With `CC(C)CNC(=S)NNC(=O)c1nn(C)cc1Cl` the Potency was “inactive”.
In the case of `Cc1cccc(OCC(=O)OCC(=O)Nc2ccc(Cl)cn2)c1`, the Potency was “inactive”.
With `CCOC(=O)c1ccc(N2C(=O)c3n[nH]c(-c4ccco4)c3C2c2ccc(O)cc2)cc1` (configuration not stated) the Potency was “inactive”.
With `O=C(NC(Cc1c[nH]c2ccccc12)C(=O)N/N=C/c1ccc(Br)cc1)c1cccs1` (configuration not stated) the Potency was “inactive”.
For `CC(C)(C)c1ccc(C(=O)C[n+]2cccc3cc(Cl)ccc32)cc1`, the Potency was “inactive”.
With `Cc1ccc(NC(=O)N2CCC(O)(c3cccnc3)CC2)cc1` the Potency was “inactive”.
For `Cc1ccc(Cc2nc(-c3cccc(C)c3)no2)cc1`, the Potency was 7.94 µM (active).

— PubChem BioAssay AID624202 (National Center for Advancing Translational Sciences (NCATS), 2012)
Potency is read from the fitted curve at half-maximal effect.
